In test [1] the target is Aryl hydrocarbon receptor (Homo sapiens) (UniProt P35869). Description: qHTS assay to identify small molecule that activate the aryl hydrocarbon receptor (AhR) signaling pathway (AID 743085). Also: nearly all actives have a fitted effect of over 15% in size. Also: potency is read from the fitted curve at half-maximal effect.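 As to activation: HG2L7.5c1 human HepG2 liver cells with stably integrated DRE-driven firefly reporter; series mostly up to about 70 µM.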 Put shortly: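 Luminescence (ONE-Glo) from a dioxin-responsive-element luciferase reporter in HG2L7.5c1 HepG2 cells after 24 hr compound exposure at 37C; viability measured by CellTiter-Fluor fluorescence beforehand.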

For test [2], the target named is Peroxisome proliferator-activated receptor gamma (Homo sapiens) (UniProt P37231). In words: qHTS assay to identify small molecule agonists of the peroxisome proliferator-activated receptor gamma (PPARg) signaling pathway (AID 743094; active = well fitted activation curve with a large enough effect in the signal ratio in the repeat runs, not every such curve was filed as active; the % refers to the signal ratio). The essentials:
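Following 5 h plating at 37C, PPARg-bla HEK293H cells receive compound or DMSO for 17 h; fluorescence intensity is recorded after LiveBLAzer B/G loading for 1 h at room temperature.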

The target is the same in test [3]. Description: qHTS assay to identify small molecule antagonists of the peroxisome proliferator-activated receptor gamma (PPARg) signaling pathway (AID 743191; calls by dose curve; also: nearly all actives have a fitted effect of over 30% in size; also: potency is read from the fitted curve at half-maximal effect). The essentials: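 GeneBLAzer PPARg UAS-bla HEK293H cells carrying a UAS-driven beta-lactamase reporter were plated at 3000 cells/well, preincubated 5 h at 37C, then given compound for 17 h at 37C; LiveBLAzer B/G FRET substrate was read after 1 h at room temperature.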

Test [4] can be described thus: qHTS assay to identify small molecule antagonists of the peroxisome proliferator-activated receptor gamma (PPARg) signaling pathway - cell viability counter screen (AID 743194). Also: nearly all actives have a fitted effect of over 55% in size. Put shortly: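 PPARg-UAS-bla HEK293H cells were plated, rested 5 h at 37 C, then treated with compounds plus rosiglitazone (50 nM final) for 17 h at 37 C; viability was then read by CellTiter-Glo luminescence after 30 min at room temperature.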

Test [5] can be described thus: qHTS assay for small molecule agonists of the antioxidant response element (ARE) signaling pathway (AID 743202; active = well fitted activation curve with a large enough effect in the signal ratio in the repeat runs, not every such curve was filed as active; the % refers to the signal ratio). The essentials: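 Compounds delivered in DMSO to ARE-bla HepG2 cells (2,000 cells/well, pre-incubated 5 h) and left 16 h at 37 C. LiveBLAzer B/G FRET substrate then added for 2 h at RT before fluorescence reading.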
Test [6] in a line: qHTS assay for small molecule agonists of the antioxidant response element (ARE) signaling pathway - cell viability counter screen (AID 743203; calls by dose curve; also: nearly all actives have a fitted effect of over 55% in size). Put shortly:
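Compounds in DMSO were pinned onto ARE-bla HepG2 cells plated 5 hrs earlier at 2,000 cells/well. Sixteen hours later at 37C/5% CO2, CellTiter-Glo was added and luminescence measured after 30 min at room temperature.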

Test [7] is described as follows: qHTS assay for small molecule activators of the heat shock response signaling pathway - cell viability counter screen (AID 743209). Also: nearly all actives have a fitted effect of over 50% in size. The essentials: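 Counter screen for cytotoxicity in HeLa HSE-bla reporter cells. Treatment was 5 h at 37 C; viability was detected by luminescent ATP assay (CellTiter-Glo) in the same wells as the beta-lactamase read.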
Test [8] is described as follows: qHTS assay for small molecule activators of the heat shock response signaling pathway (AID 743210; active = well fitted activation curve with a large enough effect in the signal ratio in the repeat runs, with a control signal flat, not every such curve was filed as active; the % refers to the signal ratio;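 also: HeLa cells with beta-lactamase reporter driven by heat shock elements; series mostly up to about 63 µM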). The essentials: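 Reporter gene assay: HeLa cells stably bearing an HSE-bla construct, compound treatment 5 h at 37 C, LiveBLAzer substrate 2.5 h at RT, fluorescence intensity.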
Test [9] can be described thus: qHTS assay to identify small molecule agonists of the peroxisome proliferator-activated receptor delta (PPARd) signaling pathway - cell viability counter screen (AID 743211). Also: nearly all actives have a fitted effect of over 55% in size. The essentials: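 Viability was measured as CellTiter-Glo luminescence (30 min, room temperature) in the same wells as the beta-lactamase readout. GeneBLAzer PPARd UAS-bla HEK293H cells received compound after 5 h plating and were incubated 17 h at 37 C.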

Test [10] can be described thus: qHTS assay to identify small molecule that activate the aryl hydrocarbon receptor (AhR) signaling pathway - cell viability counter screen (AID 743086).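 Also: HepG2 liver cells carrying the AhR DRE luciferase reporter; series mostly up to about 70 µM; nearly all actives have a fitted effect of over 45% in size.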 The essentials: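 HepG2-AhR-luc (HG2L7.5c1) cells, 4000/well, were preincubated 5 h at 37C, exposed to compound in qHTS format for 24 hr at 37C, then given CellTiter-Fluor for 30 min; viability was read as fluorescence in the reporter wells.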

Results filed as inconclusive are left out. Calls of active or inactive are those of the source. Unless noted, calls follow the shape of the dose curve; as a rule, active = well fitted curve in the direction sought with a large enough effect in the repeat runs; inconclusive = weak or mixed curves; inactive = no such curve, though single readings can be large; an effect the other way counts as inactive or inconclusive.

Sequence of Aryl hydrocarbon receptor (Homo sapiens) (P35869 whole entry, looked up): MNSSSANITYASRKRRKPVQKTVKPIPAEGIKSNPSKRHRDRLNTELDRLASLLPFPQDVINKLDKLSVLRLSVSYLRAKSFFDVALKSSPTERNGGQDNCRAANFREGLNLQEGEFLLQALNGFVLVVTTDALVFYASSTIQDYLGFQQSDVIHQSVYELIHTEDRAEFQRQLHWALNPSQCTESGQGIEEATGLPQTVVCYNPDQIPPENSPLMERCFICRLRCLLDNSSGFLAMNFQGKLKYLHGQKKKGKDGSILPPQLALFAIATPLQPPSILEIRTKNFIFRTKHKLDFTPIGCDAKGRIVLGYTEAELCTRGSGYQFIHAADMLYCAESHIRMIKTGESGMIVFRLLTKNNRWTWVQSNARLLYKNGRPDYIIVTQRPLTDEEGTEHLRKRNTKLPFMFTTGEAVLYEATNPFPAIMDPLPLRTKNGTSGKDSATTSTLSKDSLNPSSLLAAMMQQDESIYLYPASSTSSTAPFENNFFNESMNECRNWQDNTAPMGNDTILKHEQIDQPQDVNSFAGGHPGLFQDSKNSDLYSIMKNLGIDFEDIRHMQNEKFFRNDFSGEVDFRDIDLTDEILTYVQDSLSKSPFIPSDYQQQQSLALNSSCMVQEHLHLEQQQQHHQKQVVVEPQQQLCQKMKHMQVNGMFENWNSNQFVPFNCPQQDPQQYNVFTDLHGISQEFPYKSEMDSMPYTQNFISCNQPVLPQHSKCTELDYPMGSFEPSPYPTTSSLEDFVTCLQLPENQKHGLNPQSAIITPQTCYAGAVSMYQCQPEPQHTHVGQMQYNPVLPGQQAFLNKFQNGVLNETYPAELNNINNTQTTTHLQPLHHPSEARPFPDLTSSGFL
Sequence of Peroxisome proliferator-activated receptor gamma (Homo sapiens) (P37231 whole entry, looked up): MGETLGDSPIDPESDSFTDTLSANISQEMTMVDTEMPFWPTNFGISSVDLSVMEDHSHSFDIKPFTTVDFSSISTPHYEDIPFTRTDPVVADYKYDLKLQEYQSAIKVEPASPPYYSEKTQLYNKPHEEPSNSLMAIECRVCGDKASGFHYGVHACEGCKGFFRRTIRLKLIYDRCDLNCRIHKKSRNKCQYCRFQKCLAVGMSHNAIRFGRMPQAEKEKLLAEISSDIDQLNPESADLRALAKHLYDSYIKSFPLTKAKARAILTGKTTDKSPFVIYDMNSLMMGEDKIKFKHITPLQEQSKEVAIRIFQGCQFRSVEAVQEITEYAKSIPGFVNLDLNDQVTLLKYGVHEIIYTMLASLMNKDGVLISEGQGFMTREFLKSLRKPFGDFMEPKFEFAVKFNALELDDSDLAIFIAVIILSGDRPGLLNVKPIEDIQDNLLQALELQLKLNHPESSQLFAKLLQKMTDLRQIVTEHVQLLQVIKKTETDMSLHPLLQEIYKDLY

For the molecule `CC(C)C/C=C(\C=O)c1ccccc1`, the Potency entry in test [1], in [2], in test [3], in test [4], in test [5] and in [6] was “inactive” throughout. For the same molecule, the Potency entry in [9] is “inactive”. Moreover, the molecule was called inactive in test [7] and in test [8].
Take `C[C@]12CCC(=O)C=C1[C@@H]1C[C@@H]1[C@H]1[C@@H]3[C@@H]4C[C@@H]4[C@@]4(CCC(=O)O4)[C@@]3(C)CC[C@@H]12`: the Potency entry in test [1], in test [10], in test [4], in test [6] and in [9] was “inactive” in each case. For the same molecule, the molecule was classed as inactive in test [7] and in test [8].
`CCCCCO`: the Potency entry in test [1], in test [10], in test [4], in [5], in [6] and in test [9] was “inactive” in each case. Further, the outcome in [8] was inactive.
Turning to `OCCOc1cccc(OCCO)c1`, the Potency entry in test [1], in test [2], in test [3], in [4], in test [5] and in [6] was “inactive” in each case. Further, in [9], the Potency result was “inactive”. Further, in [7], the result was inactive.
For the molecule `Oc1ccc(CCNCCCCCCNCCc2ccccc2)cc1O`, the Potency result in test [1], in test [10], in [4] and in [6] was “inactive” throughout.
With `CCC1=C(C)CN(C(=O)NCCc2ccc(S(=O)(=O)NC(=O)NC3CCC(C)CC3)cc2)C1=O` (configuration not stated), the Potency entry in test [1], in test [10], in [4], in test [6] and in test [9] was “inactive” in each case. Besides, the result in test [7] and in [8] was inactive.
As to `CO[C@@H]1[C@@H](O[C@@H]2O[C@H](C)[C@@H](O[C@H]3C[C@@](C)(O)[C@@H](O)[C@H](C)O3)[C@H](N(C)C)[C@H]2O)[C@@H](CC=O)C[C@@H](C)[C@@H](O[C@@H]2CC[C@H](N(C)C)[C@@H](C)O2)/C=C/C=C/C[C@@H](C)OC(=O)C[C@H]1OC(C)=O`, the Potency entry in [1], in test [2], in [3], in [4], in [5] and in test [6] was “inactive” in each case. Besides, the Potency entry in [9] is “inactive”. For the same molecule, the outcome in [7] and in [8] was inactive.
As to `COC(=O)c1cc(Cl)ccc1[N+](=O)[O-]`, the Potency result in test [1], in test [2], in [3], in test [4], in [5] and in test [6] was “inactive” throughout. The Potency entry in test [9] is “inactive”. Besides, the outcome in [8] was inactive.
With `OCC(O)c1ccccc1` (configuration not stated), the Potency entry in test [1], in test [10], in test [4], in [6] and in test [9] was “inactive” throughout. Besides, the result in test [7] and in test [8] was inactive.
Turning to `O=C(O)c1cc(C(=O)O)c(C(=O)O)cc1C(=O)O`, the Potency entry in test [1], in test [10], in test [4] and in test [9] was “inactive” throughout. The result in [7] and in test [8] was inactive.
Regarding `CCCC1CCCC(=O)O1` (configuration not stated), the Potency entry in test [1], in test [3], in test [4], in test [5] and in [6] was “inactive” throughout. The outcome in test [7] and in test [8] was inactive.
In the case of `CCOc1ccccc1O`, the Potency result in test [1], in test [2], in [4], in test [5], in [6] and in test [9] was “inactive” in each case. Besides, the molecule was classed as inactive in test [7] and in [8].
With `O=C(OCCCCCOC(=O)c1ccccc1)c1ccccc1`, the Potency result in test [1], in [2], in test [5] and in test [9] was “inactive” throughout. Besides, the result in test [7] and in [8] was inactive.
`Cc1nc(C)c(C)nc1C`: the Potency result in [10], in [2], in [3], in test [6] and in test [9] was “inactive” each time. The molecule was called inactive in test [8].
In the case of `CC(C)(C(=O)O)c1ccc(C(O)CCCN2CCC(C(O)(c3ccccc3)c3ccccc3)CC2)cc1` (configuration not stated), the Potency entry in [10], in test [2], in test [3], in test [6] and in test [9] was “inactive” in each case. In addition, in [8], the result was inactive.
As to `FC(F)(Cl)C(F)(Cl)Cl`, the Potency result in test [10], in test [2], in test [3], in test [5], in test [6] and in [9] was “inactive” in each case. The molecule was classed as inactive in [7] and in [8].
With `CC(C)(Cc1c[nH]c2ccccc12)NCC(O)COc1ccccc1C#N` (configuration not stated), in [1], the Potency was 29.8 µM (active). Further, the Potency result in test [4] is “inactive”. In addition, the call in test [7] and in [8] was inactive.
With `O=[N+]([O-])c1ccccc1CCO`, the Potency result in test [10], in test [2], in test [3], in test [4], in test [6] and in [9] was “inactive” in each case. Besides, in test [8], the call was inactive.
For `CCOc1ccc2c(c1)C(C)CC(C)(C)N2` (configuration not stated), the Potency entry in test [10], in [2], in [3], in [4], in test [5] and in [6] was “inactive” in each case. In addition, the Potency result in [9] is “inactive”. For the same molecule, the molecule was classed as inactive in [7] and in [8].
`CC(=O)CC/C=C(\C)CC/C=C(\C)CC/C=C(\C)CCC=C(C)C`: the Potency result in [10], in [2], in test [3], in test [4], in test [6] and in test [9] was “inactive” throughout. In addition, the result in test [7] and in test [8] was inactive.
As for `CC[C@H](NC(C)C)[C@H](O)c1ccc(O)c2[nH]c(=O)ccc12`, the Potency result in test [1], in test [3], in test [4], in test [5], in test [6] and in test [9] was “inactive” throughout. For the same molecule, the outcome in [8] was inactive.
For the molecule `O=C(Cl)c1cc(Cl)cc(Cl)c1`, the Potency result in test [1], in [2], in [4], in test [6] and in [9] was “inactive” in each case. Also, the call in test [7] and in test [8] was inactive.
On to `Clc1nc2ccccc2nc1Cl`, for which the Potency result in test [1], in test [4], in [5], in [6] and in test [9] was “inactive” each time. The molecule was called inactive in test [7].
As to `Nc1ccccc1Nc1ccccc1`, the Potency was 54.6 µM (active) in test [1] and 43.8 µM (active) in test [3]. The Potency result in test [4] and in test [9] was “inactive” each time.
With `C/C=C1\[C@H]2C=C(C)C[C@]1(N)c1ccc(=O)[nH]c1C2`, the Potency entry in [10], in [2], in test [3], in test [4], in test [5] and in test [6] was “inactive” in each case. The Potency result in test [9] is “inactive”. Also, the outcome in test [7] and in test [8] was inactive.
For `COC(=O)Cc1cccc2ccccc12`, the Potency result in test [1], in [2], in test [5], in [6] and in test [9] was “inactive” throughout. In addition, the call in test [7] and in test [8] was inactive.
As to `COc1cccc([C@H](O)C2CCN(CCc3ccc(F)cc3)CC2)c1OC`, the Potency result in [1], in test [3], in test [4] and in test [9] was “inactive” in each case. Also, the molecule was called inactive in test [7] and in test [8].
